CD40 NFkB inh – CD40 pathway inhibition in BL2 cells; BL2 NF-kB luciferase reporter, CD40L-induced, 4 h; 83,000 compounds, 0.94% hits; AID 1053188; inhibition, % at 10 µM;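 active = mean inhibition of at least 50% with a set share of replicates also reaching that level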
Large screens that a line does not name were inactive; ! = not confirmed by another sample; [ ] = remark or other dose. This is one part of a sample in which hits are shown more often than they occur.

OCC[n+]1ccc(/C=C/c2c[nH]c3ccccc23)cc1	none
C[C@@H]1CN([C@@H](C)CO)C(=O)Cc2cc(NS(=O)(=O)c3ccc(F)cc3)ccc2O[C@H]1CN(C)Cc1ccncc1	none
CO[C@H](CN(C)S(=O)(=O)c1ccc(Cl)cc1)[C@@H](C)CN([C@@H](C)CO)S(=O)(=O)c1cccc(Cl)c1	none
Cc1noc(C)c1S(=O)(=O)Nc1ccc2c(c1)CC(=O)N([C@H](C)CO)C[C@H](C)[C@@H](CN(C)Cc1ccc(Oc3ccccc3)cc1)O2	none
CCc1sc(N2[C@H](C#N)[C@H](c3ccccc3-c3ccccc3)[C@H]2CO)nc1C	none
COc1ccc2[nH]c(O)c(NC(C)=O)c2c1	none
Cc1ccc(S(=O)(=O)N2CCC(N3CCC(C)CC3)CC2)cc1	none
CC(=O)Nc1ncnc2c1c(-c1ccc(Cl)cc1)nn2C(C)(C)C	none
CC(=O)N1C[C@@H]2C(c3ccccc3)[C@H](C1)N2C(=O)NC(C)C (stereo partly drawn)	none
O=C(c1ccc(S(=O)(=O)Nc2ccccc2Cl)cc1)N1CCOCC1	none
COc1ccc(S(=O)(=O)N(C)C[C@H]2OCc3ccccc3-c3c(n(C)c4ccccc34)C(=O)N([C@H](C)CO)C[C@@H]2C)cc1	none
COc1cccc(C(=O)N2C[C@H]3[C@@H](c4ccccc42)[C@H](CO)N3C(=O)c2ccc(F)cc2)c1	none
C[C@H](CO)N1C[C@H](C)[C@@H](CN(C)C(=O)Nc2cccc3ccccc23)Oc2ccc(NC(=O)Cc3ccccc3)cc2C1=O	none
C[C@H](CO)N1C[C@H](C)[C@H](CN(C)C(=O)Nc2cccc(C(F)(F)F)c2)OCc2ccccc2-c2c(n(C)c3ccccc23)C1=O	none
CO[C@H]1CN(C)C(=O)c2cc(NC(=O)Nc3cccc(Cl)c3)ccc2OC[C@H](C)N(C(=O)Nc2c(C)noc2C)C[C@H]1C	none
CO[C@H](CN(C)Cc1ccc2c(c1)OCO2)[C@H](C)CN(C(=O)Nc1ccc(F)cc1)[C@@H](C)CO	none
COc1ccccc1CNC(=O)C[C@@H]1C[C@H]2c3cc(NS(=O)(=O)c4ccc(F)cc4)ccc3O[C@H]2[C@@H](CO)O1	none
O=C([C@H]1[C@H](CO)[C@H]2Cn3c(cccc3=O)[C@H]2N1Cc1ccncc1)N1CCCCC1	none
O=C(N1CCOCC1)N1CCN(S(=O)(=O)c2ccc(Cl)cc2)C1	none
COC(=O)C[C@](O)(CCCC(C)(C)O)C(=O)O[C@@H]1C(OC)=C[C@]23CCCN2CCc2cc4c(cc2[C@H]13)OCO4	CD40 NFkB inh 92[25 µM]
COc1ccc2[nH]c(=O)c(CN(Cc3cccs3)S(=O)(=O)c3cccc4nsnc34)cc2c1	CD40 NFkB inh 55
Fc1ccc(NC2=NCCCCC2)cc1	none
Cc1ccc(C)c(NC(=O)CN(C)C(=O)CSCc2c(C)noc2C)c1	CD40 NFkB inh 28.8
N#C[C@@H]1[C@H](c2ccc(C#CC3CCCC3)cc2)[C@H](CO)N1C(=O)Nc1ccc(F)cc1	none
O=C1/C(=C\c2ccc(Cl)c(Cl)c2)CN(C(=O)CCN2CCOCC2)C/C1=C/c1ccc(Cl)c(Cl)c1	CD40 NFkB inh 74
CCc1cnc(N2[C@H](C#N)[C@H](c3ccc(C#Cc4ccccc4F)cc3)[C@H]2CO)s1	CD40 NFkB inh 72.5[25 µM]
CCC1=C(CC2NCCc3ccccc32)CC2c3cc(OC)c(OC)cc3CCN2C1 (stereo not drawn)	CD40 NFkB inh 54.7
COc1ccc(S(=O)(=O)N(Cc2cccnc2)Cc2cc3ccccc3[nH]c2=O)cc1	none
COc1cccc(CN2[C@@H](CO)[C@@H]3c4ccccc4N(C(=O)c4ccncc4)C[C@@H]32)c1	none
CC(=NNC(=S)N1CCN(c2ccccn2)CC1)c1nccs1	CD40 NFkB inh 78
CC(=O)N1CCC(N(CCN2CCOCC2)C(=O)Nc2ccc(Cl)c(Cl)c2)CC1	none
O=C(N/N=C/C1CCCCC1)c1ccccn1	none
O=C(CN1CCOCC1)N[C@H]1CC[C@@H](CCNC(=O)C2CCCC2)O[C@@H]1CO	none
CC(C)NC(=O)N1Cc2cc(C(=O)NC3Cc4ccccc4C3)nc(-c3cccc(-c4cccnc4)c3)c2[C@@H]1CCO	CD40 NFkB inh 57[25 µM]
Fc1ccc(-c2nnc(NC3=NCCCCC3)o2)cc1	CD40 NFkB inh 73.7
CO[C@@H]1CN(C)C(=O)c2cc(NC(=O)NC(C)C)ccc2OC[C@@H](C)N(Cc2ccccc2)C[C@@H]1C	none
C[C@@H]1CN([C@H](C)CO)C(=O)c2cc(NS(=O)(=O)c3ccc(F)cc3)ccc2O[C@H]1CN(C)Cc1ccc(C(F)(F)F)cc1	none
O=C(Nc1nc2ccccc2s1)c1ccc(OCC2CCCO2)cc1 (stereo not drawn)	CD40 NFkB inh 56
CN(C(=O)Nc1ccc(S(=O)(=O)N(C)C)cc1)C1CCCCC1	none
CCC(=O)N1CC[C@@H]2[C@@H](CO)Nc3ccc(C#Cc4cccnc4)cc3[C@@H]21	none
O=C(Nc1cccc(Cl)c1)N1C[C@H]2[C@@H](c3ccccc31)[C@@H](CO)N2C(=O)C1CC1	none
CO[C@@H]1CN(C)C(=O)c2ccc(NC(=O)NC(C)C)cc2OC[C@@H](C)N(Cc2ccc(-c3ccccn3)cc2)C[C@@H]1C	none
S=C(NCc1ccc(Cl)cc1)N1CCN(c2ccccn2)CC1	none
C[C@H](CO)N1C[C@H](C)[C@H](CN(C)CC2CCCCC2)OCCCC[C@H](C)Oc2ccc(NC(=O)Nc3ccc(C(F)(F)F)cc3)cc2C1=O	CD40 NFkB inh 76[25 µM]
C[C@H](CO)N1C[C@H](C)[C@@H](CN(C)C(=O)Oc2ccccc2)OCc2ccccc2-c2ccccc2C1=O	none
O=C1N=C(N2CCOCC2)S/C1=C/c1ccc(-c2ccc(F)cc2)o1	none
CCCNC(=O)N1C[C@H]2[C@@H](c3ccccc31)[C@@H](CO)N2C(=O)Cc1ccccn1	none
CC1(c2ccc(OC(F)F)cc2)NC(=O)N(CC(=O)Nc2cccnc2Cl)C1=O (stereo not drawn)	none
COc1ccccc1CNC(=O)C[C@@H]1C[C@@H]2c3cc(NC(=O)c4ccc5c(c4)OCO5)ccc3O[C@@H]2[C@@H](CO)O1	none
N#C[C@@H]1[C@@H](c2ccccc2-c2ccc(F)cc2)[C@H](CO)N1C(=O)NC1CCCCC1	CD40 NFkB inh 59[25 µM]
COc1ccccc1-c1ccc2n(c1=O)C[C@H]1[C@H](CO)[C@@H](C(=O)N(C)C)[C@@H]2N1C(=O)c1cccnc1	none
